Source: PubChem (several laboratories)
Sampled rows, rich in hits. Any-hit rate of the full collection: about 7.6%.
PLAP activator: activators of human placental alkaline phosphatase | P05187 | purified PLAP enzyme, luminescent substrate read-out; active compounds read high | activation fold at 20 µM | hit rate 1.2% among 96,000 | AID 696; in the data active = activation fold above about 2
Target sequence (P05187 whole entry, looked up): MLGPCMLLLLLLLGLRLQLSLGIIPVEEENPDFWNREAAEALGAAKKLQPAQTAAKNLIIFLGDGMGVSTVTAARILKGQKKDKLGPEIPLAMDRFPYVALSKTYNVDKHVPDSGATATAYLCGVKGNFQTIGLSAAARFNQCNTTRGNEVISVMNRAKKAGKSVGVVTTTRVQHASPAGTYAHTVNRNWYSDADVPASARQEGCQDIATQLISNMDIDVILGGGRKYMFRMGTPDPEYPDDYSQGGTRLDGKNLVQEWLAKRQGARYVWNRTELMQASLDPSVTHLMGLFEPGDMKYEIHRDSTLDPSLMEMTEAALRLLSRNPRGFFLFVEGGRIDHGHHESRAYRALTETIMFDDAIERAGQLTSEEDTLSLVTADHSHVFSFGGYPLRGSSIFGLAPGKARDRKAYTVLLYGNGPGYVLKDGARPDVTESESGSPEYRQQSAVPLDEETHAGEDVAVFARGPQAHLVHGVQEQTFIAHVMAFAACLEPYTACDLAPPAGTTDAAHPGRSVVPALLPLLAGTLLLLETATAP
Cav3 T inh: inhibitors of human Cav3.2 T-type calcium channel | Cav3.2-expressing cells, Fluo-4 calcium fluorescence FDSS; active compounds read low | B-score at 10 µM | hit rate 4% among 100,000;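 active = single-dose well whose peak fluorescence ratio is a statistical outlier from its plate by either plate-standardised score or position-corrected B-score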
M1 antagonist: M1 muscarinic receptor (rat) antagonism | B-score at 10 µM | hit rate 3.4% among 64,000 | CHO-M1 cells, Fluo-4 calcium, ACh EC80 antagonist mode; active compounds read low | P08482 | AID 628;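 active = calcium fluorescence response, raw or row-and-column corrected B-score, differing from the plate sample mean either way at a set confidence level, mostly lower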
M1 ag: activates the M1 muscarinic receptor | CHO-M1 cells, Fluo-4 calcium fluorescence, agonist mode; active compounds read high | B-score at 10 µM | hit rate 3% among 64,000 | AID 626;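 active = fluorescence rise, raw or as B-score row- and column-corrected plate score, outside the 99.7% band of its plate's samples, either direction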
M1 antag confirm: confirmation of rat M1 muscarinic receptor antagonists | shares compounds with M1 antagonist | CHO-M1 cells, Fluo-4 calcium, ACh EC80 antagonism; active compounds read low | calcium response (max-min fluorescence) at 10 µM | hit rate 43% among 1,700;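 active = calcium response below the same-plate mean of wells given acetylcholine alone at its 80%-effect dose, minus 3 SD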;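 also: raw fluorescence intensity difference in arbitrary instrument units and not normalized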
mGluR4 antag: selectivity test for M1 antagonists: human mGluR4 receptor | shares compounds with M1 antagonist | CHO-mGluR4 calcium flux, Fluo-4 fluorescence, glutamate EC80; active compounds read low | fluorescence response (max-min) at 10 µM | hit rate 0.9% among 1,700 | AID 678;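 active = fluorescence response below the plate's average for near-maximal glutamate wells, less 3 SD of those wells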;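 also: raw unnormalized fluorescence span taken in the window right after glutamate addition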
Starred values were filed as active, the others as inactive; · = no result shown.

SMILES	PLAP activator	Cav3 T inh	M1 antagonist	M1 ag	M1 antag confirm	mGluR4 antag
Cc1ccc(-c2nnc3sc(C4COc5ccccc5O4)nn23)cc1 (stereo not drawn)	0.9	1.2	-3.37*	0.307	476	223
CC(=O)N1c2ccccc2C(C)CC12CCCCC2 (stereo not drawn)	·	-1.75	-0.369	0.462	·	·
CCOC(=O)Cc1csc(NC(=O)c2sc3nc4c(C)cc(C)cc4cc3c2N)n1	1.3	-3.34	·	·	·	·
CN1CCN(C(=O)N2c3ccccc3C=Cc3ccccc32)CC1	1.6	0.712	-18*	1.8	19.6*	198
CSc1ccc(C2C(C#N)=C(N)Oc3cc4c(cc32)OCO4)cc1 (stereo not drawn)	0.9	1.34	-0.677	-1.32	·	·
Cc1ccc(C(=O)NCCCN2CCOCC2)cc1N1CCCC1=O	1.2	0.513	-0.00616	-0.0243	·	·
CCOC(=O)CCSCC(=O)Nc1nnc(C)s1	1.1	0.456	-2.4*	-0.253	603	241
O=C(COn1nnc2ccccc21)NCC1CCCCC1	1	-0.572	-3*	0.074	614	245
Cc1c(C(=O)NCc2cccnc2)oc2ccc(S(=O)(=O)N3CCCCCC3)cc12	1.6	-0.68	-1.64*	-0.733	617	268
Cc1c(C(=O)N2CCCc3ccccc32)oc2ccc(S(=O)(=O)N3CCOCC3)cc12	1.3	-1.57	-2.21*	0.72	614	264
N#C/C(C(=O)N1CCOCC1)=C1/SC(Cc2ccccc2)C(=O)N1c1ccccc1 (stereo not drawn)	1.4	-0.453	-0.183	-0.598	·	·
COC(=O)C(Cc1ccccc1)NS(=O)(=O)c1ccccc1Br (stereo not drawn)	·	-0.0153	·	·	·	·
S=C(NN=C1C2CC3CC(C2)CC1C3)Nc1ccccc1	1.1	-0.809	·	·	·	·
CCO[C@H]1OC(C(=O)N2CCOCC2)=C[C@@H](C)[C@@H]1CCCO	·	0.36	·	·	·	·
CC(=O)C[C@H]1c2ccccc2S(=O)(=O)N1c1ccccc1	·	0.732	·	·	·	·
Cc1cc2c3nonc3ccc2n1-c1ccccc1	1.1	-1.46	0.11	1.07	·	·
COc1ccc(-c2nnn(CC(=O)N(CC(=O)NC3CCCC3)Cc3cccs3)n2)cc1OC	1.5	-0.529	0.756	-0.129	·	·
CN(Cc1ccccc1)Cc1nc2c(c(=O)n(C)c(=O)n2C)n1Cc1ccc(Cl)cc1	1.5	·	-0.221	-0.467	·	·
CCN(C#N)c1nc(NC(C)C)nc(NC(C)C)n1	1.1	-0.00882	-3.47*	0.427	607	246
O=C(NCc1ccc(F)cc1)c1cc(-c2ccco2)on1	0.9	-0.782	-3.86*	-0.733	673	177
CS(=O)(=O)N(Cc1ccccc1)c1ccc(C(=O)NCc2cccnc2)cc1	1.6	0.226	·	·	·	·
Cc1ccc(NC(=O)c2ccco2)c(NC(=O)c2cccs2)c1	1.1	1.17	-3.89*	0.0679	534	206
COc1ccc(OC)c(Nc2nc(N)nc(CSc3nnc(-c4ccncc4)o3)n2)c1	0.9	·	·	·	·	·
Cc1ccc(Nc2c([N+](=O)[O-])c(=O)n(C)c3ccccc23)cc1C	1.1	-1.36	·	·	·	·
O=C1CC(c2ccco2)CC(O)=C1C=NCC1CCNCC1 (stereo not drawn)	1	-0.0642	-3.81*	-0.0119	462*	226
SMILES	PLAP activator	Cav3 T inh	M1 antagonist	M1 ag	M1 antag confirm	mGluR4 antag
O=S1(=O)N=C(Oc2cccc3ccccc23)c2ccccc21	·	-0.129	·	·	·	·
Cc1[nH]c2c(C)cccc2c(=O)c1Br	0.9	0.609	-0.575	0.529	·	·
CC1CCCCN1CCNC(=O)C1CC(=O)N(c2ccc(F)c(Cl)c2)C1 (stereo not drawn)	1.7	-0.215	-1.64*	0.0809	440	168
CC(=O)c1cc(C)ccc1OC(=O)c1cccc2nc(C)oc12	0.9	0.075	-4.23*	-0.309	666	250
CN(C)S(=O)(=O)c1cccc(C(=O)Nc2ccc(Cl)cn2)c1	0.9	0.541	-3*	-0.0952	683	175
Cc1cc(N2CCOCC2)nc2ccc(NC(=O)CCC(=O)N3CCCCC3)cc12	1.3	0.0186	-2.59*	-0.00119	524	170
CCOC(=O)c1cccc2c1-c1ccccc1/C2=N/O	1.2	-0.807	-0.325	0.676	·	·
O=C(c1ccc(F)cc1)N1CCN(c2cc(=O)[nH]nc2-c2ccccc2)CC1	1.2	0.213	·	·	·	·
c1ccc(C(c2nnnn2Cc2ccco2)N2CCN(C3CCCC3)CC2)cc1 (stereo not drawn)	1.7	0.401	-0.494	0.135	·	·
CCCS(=O)(=O)N1CCCC(C(=O)NCCN2CCC(Cc3ccccc3)CC2)C1 (stereo not drawn)	1.6	0.615	-2.37*	0.697	524	214
CCOc1ccc(C(=O)Nc2ccc(N3CCN(C)CC3)cc2)cc1Br	1	·	-3.48*	-0.718	361*	242
COc1ccccc1-c1c(C#N)c(SCC(=O)N2CCCC2)nc(C)c1C(N)=O	0.9	0.96	-0.164	0.0245	·	·
COc1ccc(C2(CN(C(C)=O)C(C)=O)CCCC2)cc1OC	1.1	0.504	-14.4*	-0.951	546	197
Cc1cccc(Cn2c(=O)n(-c3ccc(CC(=O)NCc4ccco4)cc3)c(=O)c3sccc32)c1	1.1	-0.0892	·	·	·	·
COC(=O)Cn1cc(C(=O)C2CC2)c2ccccc21	0.8	0.244	-1.59*	0.117	540	196
O=C(NC1CC2CCC(C1)N2C(=O)NCc1ccccc1)C1CC1 (stereo not drawn)	0.9	0.933	-2.21*	0.0297	419*	241
CC1CCCC(C)N1C(=O)c1ccccc1Nc1ccc(SC(F)F)cc1 (stereo not drawn)	1	-1.35	·	·	·	·
COc1cc(C(=O)N2CCN(C(=O)C3CC3)CC2)cc(OC)c1OC	1	-0.592	-3.09*	-0.943	543*	224
COC(=O)C1=C(C)N(C)C(C)=C(C(=O)OC)C1c1ccsc1	1.1	0.147	0.195	1.66	·	·
N=c1c2c(n(Cc3ccc(Cl)c(Cl)c3)c3c1CCC3)CCCC2	1	-0.265	-2.45*	-0.352	433*	236
O=C(NCCc1ccccc1)C1CCN(S(=O)(=O)N2CCCC2)CC1	1.2	0.438	0.283	-0.168	·	·
COc1cc2c(C(=O)NCCCN3CC(C)CC(C)C3)cn(CC(C)C)c(=O)c2cc1OC (stereo not drawn)	1.6	1.29	-2.48*	-0.131	499*	238
Cc1cc(C)n(C(=O)CN2C(=O)CCC2=O)n1	0.9	-0.0315	0.264	-0.302	·	·
COc1ccc2nc(NC(=O)CCc3nc(-c4ccccc4F)no3)sc2c1	0.8	0.772	-0.101	0.0421	·	·
COc1cccc(-n2c(SC)nnc2-c2cnccn2)c1	·	-0.636	-3.01*	0.683	622	266
Cc1cccc(-c2nc(NCCCN3CCOCC3)c3ccccc3n2)c1	1.6	1.42	·	·	·	·
COC(=O)c1ccc(CSc2nnnn2C)o1	0.8	0.63	-3.14*	-0.453	399*	257
COc1cc(OC)cc(C(=O)N/N=C/c2ccc(OC)c(COc3ccc(F)cc3)c2)c1	1	·	·	·	·	·
O=C(NC1CCCCCC1)C1CC(=O)N(Cc2ccccc2)C1 (stereo not drawn)	1.4	-0.353	0.034	0.404	·	·
CCCSc1nnc2c(n1)OC(c1cccn1C)N(C(C)=O)c1ccccc1-2 (stereo not drawn)	1.1	1.51	-10.1*	0.278	23*	229
